# The full ranking holds about 33,000 sequences; the median of “E-score (-0.5 to 0.5)” is about -0.0059, and the highest 2% start at about 0.26. The sample holds the highest values, similar sequences and a random draw of the others, so the mix is not that of the screen.
# Molecular target: T1, Cin5 (UniProt P40917)
# T1 sequence: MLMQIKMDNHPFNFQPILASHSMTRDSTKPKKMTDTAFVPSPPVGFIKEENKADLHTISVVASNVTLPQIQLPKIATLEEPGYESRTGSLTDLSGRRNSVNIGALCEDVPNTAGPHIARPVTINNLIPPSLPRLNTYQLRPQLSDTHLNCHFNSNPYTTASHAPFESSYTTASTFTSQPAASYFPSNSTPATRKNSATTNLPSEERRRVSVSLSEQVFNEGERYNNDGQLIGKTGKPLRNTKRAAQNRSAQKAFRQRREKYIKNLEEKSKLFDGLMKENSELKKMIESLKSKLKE
# Assay: PBM E-score (8-mer binding enrichment) (E-score (-0.5 to 0.5)); higher = stronger / more preferred TF binding
# Details: protein concentration: 100 nM; construct: GST-full length
# In short: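 Using PURExpress in vitro transcription/translation, GST-tagged yeast transcription factors were made in full-length or DNA-binding-domain form. These were applied at about 100-200 nM to double-stranded universal all-10-mer Agilent arrays, and bound protein was detected with fluorescent anti-GST. Scans were normalised with masliner before the Universal PBM Analysis Suite assigned E-scores to ungapped eight-base words pooled with their reverse complements.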
row,Sequence,PBM E-score
1,CCTGAAAA,-0.101
2,AAATAAAT,0.246
3,GAACATAA,0.198
4,TCAGATAA,0.184
5,ATATAAAT,0.28
6,ATATTAAA,0.35
7,CTTAGTGA,0.0718
8,ATACAACG,0.174
9,GTGATGAA,0.0186
10,GAACTAGA,-0.00859
11,GAATAAAA,0.0288
12,GGCAAAAA,0.202
13,CTTTATTA,0.0651
14,CAAGCAAG,-0.103
15,GATGGTAC,0.0499
16,GGATATGA,0.0996
17,AGCTATTG,0.01
18,TATGTCGA,0.0777
19,ATATAGTA,0.235
20,CGGAACAA,0.302
21,AAGTAATG,0.184
22,AAGTTGTG,0.265
23,ATGTTGTA,0.263
24,GCTTTGTA,0.174
25,CAATGTGA,0.117

row,Sequence,PBM E-score
1,CTTAGCTA,0.151
2,GCGTGGAA,0.106
3,ACCCACAT,0.0905
4,CCGCGCGG,0.307
5,AACTATAA,0.195
6,AGTAATAC,0.2
7,CGTGAGTA,0.0731
8,GTCCGTTA,0.12
9,TAATACCA,0.279
10,GATTCTCC,-0.134
11,AATAAGCA,0.176
12,CAAATGAA,-0.0217
13,AATATTGT,0.28
14,CCGTAAGA,-0.122
15,CGGCTCGC,0.0606
16,CGCGAATC,0.0184
17,AGAATGAC,0.0989
18,CGCTGGGC,-0.295
19,GACATAAC,0.276
20,CAGAACGA,0.0474
21,CGAACAAG,-0.0215
22,ATTAGGTC,0.271
23,ACGAGGTA,0.0339
24,GTTACCAA,0.0591
25,TGTATAAA,0.114

row,Sequence,PBM E-score
1,ATCACCTG,0.148
2,AGCATCTA,0.00891
3,GTGGAAAA,0.0919
4,CAATATAC,0.181
5,AAATGAAA,0.266
6,TACCACCA,-0.0388
7,AAAGTTGC,0.0362
8,CAAATATA,0.166
9,ACAGGCTA,-0.0671
10,ACATAACT,0.197
11,GATTACGA,0.434
12,AAGTACTG,-0.0282
13,TACCGGTA,0.0137
14,AGTGCCGC,-0.124
15,ACCTAAGC,0.327
16,CCGAGGAG,-0.213
17,GGAATTGA,0.199
18,AGTATATC,0.126
19,CAATAATC,0.233
20,AGCCATCA,0.131
21,GAAATGAA,0.275
22,CTAAACTC,-0.0293
23,AGCTCTCC,-0.174
24,TATGGCCA,0.0804
25,AGATTAAT,0.218

row,Sequence,PBM E-score
1,CGTGGAAA,0.28
2,ACTTCTAT,0.0803
3,AGCGTCAG,-0.124
4,AGCTTACC,0.226
5,CTATACTA,0.198
6,GCGTCCAC,-0.283
7,CAATAAGG,-0.0974
8,CCAAAGAC,-0.185
9,TAAACTAA,0.252
10,ATAAATAA,0.321
11,AGATTCTC,0.0336
12,GAGTGCGA,-0.11
13,AATATAGA,0.186
14,AATACAAC,0.236
15,AAGGATCG,0.00025
16,ACCTTACA,-0.0412
17,TATATACA,0.187
18,ATACAACC,0.0923
19,TATGTCAA,0.294
20,CTGTAAGA,-0.00022
21,ATTTCCCG,0.258
22,GCTCCCGA,-0.217
23,AGTAATGA,0.13
24,ATAATTAA,0.303
25,AATTAGTA,0.308

row,Sequence,PBM E-score
1,GAATATAC,0.195
2,ACATAAGA,0.3
3,CGGAACGC,0.0289
4,GCTTACAA,0.248
5,TATAATAA,0.241
6,AGAGCGCA,-0.168
7,ACAATACT,0.237
8,GTAAAGTA,0.305
9,AGGGTCGA,-0.084
10,ATTTATAA,0.299
11,CTGGACCA,-0.148
12,TCTAATCA,0.231
13,GCTGGGCA,-0.142
14,ATGCATCA,0.287
15,ACTATTAA,0.162
16,GTTATAGA,-0.0531
17,ATTACCTA,0.349
18,ATGACATC,0.248
19,CACTGAAA,0.108
20,AAGACTCG,-0.0863
21,ATAGTTGA,0.121
22,CCGCATGA,-0.136
23,CCCCTCTC,-0.318
24,CTTATTGA,0.125
25,ACATAATC,0.445

row,Sequence,PBM E-score
1,GAATCCAA,0.0873
2,ATTTGTTC,0.307
3,TCGTGGAA,0.263
4,GTTACGAA,0.16
5,CTGCATTA,-0.154
6,GATCTGGA,-0.125
7,AAGATTCT,-0.106
8,CTAACGAA,-0.0791
9,TACTTGCA,0.141
10,ACAATCCA,0.209
11,GAAAGAAA,0.283
12,CATATTAG,0.16
13,AAACCTTG,0.072
14,AGGTGAAT,0.099
15,CCCCACCC,0.153
16,GTGTATTA,0.273
17,ATATAGAT,0.207
18,ACATGTAA,0.168
19,CGTAGAGC,-0.0105
20,GCGCGAGC,-0.0452
21,GCCACGCC,-0.127
22,CTTTCGCC,-0.0892
23,GAGCGAGA,0.166

# From the supplement of paper PMC3334620
